Data taken from the supplement of paper PMC6897291.

Tested on: RIVA
Assay: growth inhibition by drug alone (1 - RLU/untreated control) (fraction); higher = stronger inhibition
Conditions: 177Lu-lilotomab satetraxetan 0 ug/ml
Method: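 RIVA (RI-1) ABC-DLBCL cells were pretreated or not for 18 h with 0.5 ug/ml 177Lu-lilotomab satetraxetan (600 MBq/mg), washed and seeded (3000 cells/well) on 384-well plates pre-printed with the Selleck Cambridge Cancer Compound library. Viability was read by RealTime-Glo luminescence on days 3-6 after seeding. Effect = 1 - RLU/mean RLU of the 48 untreated no-drug control wells per plate; Bliss score = (M-E)/(1-Fa).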

Structure (SMILES): CCC(=O)N1CCN(c2ccc(-n3c(=O)ccc4cnc5ccc(-c6cnc7ccccc7c6)cc5c43)cc2C(F)(F)F)CC1 [Torin 1]
- growth inhibition by drug alone (10 nM, time (day): 3): 0.0288
- growth inhibition by drug alone (10 nM, time (day): 4): 0.0386
- growth inhibition by drug alone (10 nM, time (day): 5): -0.0391
- growth inhibition by drug alone (10 nM, time (day): 6): -0.398
- growth inhibition by drug alone (100 nM, time (day): 3): 0.409
- growth inhibition by drug alone (100 nM, time (day): 4): 0.37
- growth inhibition by drug alone (100 nM, time (day): 5): 0.289
- growth inhibition by drug alone (100 nM, time (day): 6): 0.104

Structure (SMILES): Cc1[nH]c2ccccc2c1CCNCc1ccc(/C=C/C(=O)NO)cc1 [Panobinostat]
- growth inhibition by drug alone (10 nM, time (day): 3): 0.637
- growth inhibition by drug alone (10 nM, time (day): 4): 0.535
- growth inhibition by drug alone (10 nM, time (day): 5): 0.447
- growth inhibition by drug alone (10 nM, time (day): 6): 0.328
- growth inhibition by drug alone (100 nM, time (day): 3): 0.977
- growth inhibition by drug alone (100 nM, time (day): 4): 0.977
- growth inhibition by drug alone (100 nM, time (day): 5): 0.975
- growth inhibition by drug alone (100 nM, time (day): 6): 0.975

Structure (SMILES): CC(=O)Nc1nc(C)c(-c2ccc(Cl)c(S(=O)(=O)NCCO)c2)s1
- growth inhibition by drug alone (10 nM, time (day): 3): 0.0212
- growth inhibition by drug alone (10 nM, time (day): 4): 0.026
- growth inhibition by drug alone (10 nM, time (day): 5): -0.0187
- growth inhibition by drug alone (10 nM, time (day): 6): -0.271
- growth inhibition by drug alone (100 nM, time (day): 3): -0.0771
- growth inhibition by drug alone (100 nM, time (day): 4): -0.0663
- growth inhibition by drug alone (100 nM, time (day): 5): -0.1
- growth inhibition by drug alone (100 nM, time (day): 6): -0.193

Structure (SMILES): Cc1ccc(-c2cc(C(F)(F)F)nn2-c2ccc(S(N)(=O)=O)cc2)cc1 [Celecoxib]
- growth inhibition by drug alone (10 nM, time (day): 3): -0.101
- growth inhibition by drug alone (10 nM, time (day): 4): -0.129
- growth inhibition by drug alone (10 nM, time (day): 5): -0.153
- growth inhibition by drug alone (10 nM, time (day): 6): -0.237
- growth inhibition by drug alone (100 nM, time (day): 3): -0.0795
- growth inhibition by drug alone (100 nM, time (day): 4): -0.119
- growth inhibition by drug alone (100 nM, time (day): 5): -0.157
- growth inhibition by drug alone (100 nM, time (day): 6): -0.232

Structure (SMILES): CS(=O)(=O)c1cccc(CNc2nc(Nc3ccc4c(c3)CCC(=O)N4)ncc2C(F)(F)F)c1
- growth inhibition by drug alone (10 nM, time (day): 3): -0.0802
- growth inhibition by drug alone (10 nM, time (day): 4): -0.0828
- growth inhibition by drug alone (10 nM, time (day): 5): -0.0817
- growth inhibition by drug alone (10 nM, time (day): 6): -0.0957
- growth inhibition by drug alone (100 nM, time (day): 3): -0.0969
- growth inhibition by drug alone (100 nM, time (day): 4): -0.126
- growth inhibition by drug alone (100 nM, time (day): 5): -0.181
- growth inhibition by drug alone (100 nM, time (day): 6): -0.218
